# Test results taken from PubChem BioAssay (Tox21).
# Inconclusive results are not listed. Calls of active or inactive are those of the source. The call rests on the fitted dose curve; in most records, active means well fitted cell-killing curve with a large enough effect in the repeat runs; inconclusive means weak or mixed curves, or effect the other way; inactive means no such curve, though single readings can be large or run the other way. Non-standard residues stand in square brackets, D forms with d. Residues, ends and D or L forms follow the SMILES beside them. *: point of attachment. Sta = CC(C)C[C@H](N)[C@@H](O)CC(=O)O; Isovaleryl = CC(C)CC(=O)*
# Test: qHTS assay to identify small molecule agonists of the vitamin D receptor (VDR) signaling pathway - cell viability counter screen (AID 743224); further: nearly all actives have a fitted effect of over 50% in size
# Settings: VDR-bla HEK293T viability, CellTiter-Glo luminescence, 16 h; series mostly up to 62.6 µM; activity change, negative = cytotoxicity: at the top concentration
# From the text: U.S. Tox21 Program National Center for Advancing Translational Sciences [NCATS] NIH Chemical Genomics Center [NCGC] U.S. Environmental Protection Agency [EPA] National Institutes of Environmental Health Sciences [NIEHS] National Toxicology Program [NTP] U.S. Food and Drug Administration [FDA] Tox21 Assay Overview: The vitamin D receptor (VDR), a member of nuclear hormone receptor superfamily, plays a critical role in calcium homeostasis and bone metabolism. It is also involved in cell differentiation and growth, and thrombogenicity. […] The cytotoxicity of the Tox21 compound library against the VDR-bla cell line was tested in parallel by measuring the cell viability using CellTiter-Glo assay (Promega, Madison, WI) in the same wells.
# Tox21 Assay Protocol Summary: VDR-bla cells were dispensed at 2,000 cells/6 uL/well into black wall/clear-bottom 1536-well plates using a Multidrop Combi (Thermo Fisher Scientific, Waltham, MA) dispenser. After the assay plates were incubated at a 37C and 5% CO2 for 4 h, 23 nL of compounds dissolved in DMSO, positive controls or DMSO only was transferred to the assay plate by a Pintool station (Kalypsys, San Diego, CA). The plates were incubated at 37C and 5% CO2 for 16 h. After 1 uL of LiveBLAzerTM B/G FRET substrate was added using a Bioraptr Flying Reagent Dispenser (FRD) workstation (Beckman Coulter, Indianapolis, IN, USA), the plates were incubated at room temperature for 2 h, and fluorescence intensity was measured by an Envision plate reader (PerkinElmer, Shelton, CT). For cell viability readout that measures cytotoxicity, 3 ul/well of CellTiter-Glo reagent was added into the assay plates using a FRD. After 30 min incubation at room temperature, the luminescence intensity in the plates was measured using a ViewLux (PerkinElmer) plate reader.
# On the % scale 0 is the no-effect control and ±100 the full control effect.
row,SMILES,"activity change, negative = cytotoxicity"
1,Cc1ccccc1OCC(=O)O,-8.87% (inactive)
2,CC(CC(=O)Cl)CC(C)(C)C (stereo not given),2.86% [at 81.1 µM] (inactive)
3,CC(C)c1cc(C(C)C)cc(C(C)C)c1,4.35% (inactive)
4,CCCCN1C(=O)c2ccccc2C1=O,2.83% [at 81.1 µM] (inactive)
5,CN(C)CCc1c[nH]c2ccc(C[C@H]3COC(=O)N3)cc12,4.09% (inactive)
6,C=CC(C)(CCC=C(C)C)OC(=O)C(C)C (stereo not given),-26.1% (inactive)
7,CCOc1ccccc1OCCN[C@H](C)Cc1ccc(OC)c(S(N)(=O)=O)c1,1.19% (inactive)
8,O=C(O)Cc1ccccc1Oc1ccc(Cl)cc1Cl,0.22% (inactive)
9,CCc1ncc(C)[nH]1,11.7% (inactive)
10,CCO/C=C1\N=C(c2ccccc2)OC1=O,-0.636% (inactive)
11,C/C(=N\O)c1ccc(OCC(=O)N2CCCCC2)cc1,25.4% (inactive)
12,C[C@@H]1CCC[C@H](C)N1CCCC(O)(c1ccccc1)c1ccccn1 (stereo not given in full),-0.629% (inactive)
13,CCCCCCCCS(=O)(=O)O,-0.744% [at 81.1 µM] (inactive)
14,CC(=O)OC1CCC(C(C)(C)C)CC1 (stereo not given),9.13% (inactive)
15,Cc1ccc(O)c([N+](=O)[O-])c1,16.8% [at 81.1 µM] (inactive)
16,CCCc1ncc(C(=O)O)s1,-2.13% (inactive)
17,CCCCN=C(N)N=C(N)N,-0.189% (inactive)
18,C/C=C(\C)C=O,7.5% [at 81.1 µM] (inactive)
19,Cc1ccc2ccccc2n1,5.37% (inactive)
20,CC(C)(C)NCC(O)COc1cccc2c1CCC(=O)N2 (stereo not given),-4.85% (inactive)

row,SMILES,"activity change, negative = cytotoxicity"
1,CN1CCN(C(=O)C2CCCCC2)CC1,7.8% (inactive)
2,CCCCCCCCCCCBr,-0.827% (inactive)
3,CC(C)(C)C(=O)CC(=O)C(C)(C)C,-0.234% [at 81.1 µM] (inactive)
4,NS(=O)(=O)c1cc2c(cc1C(F)(F)F)NCNS2(=O)=O,15.9% (inactive)
5,CCCCCCCCCCCCCCCC(=O)OC,1.92% [at 29.1 µM] (inactive)
6,Cc1ccc(S(=O)(=O)NC(=O)NN2CC3CCCC3C2)cc1 (stereo not given),8.16% (inactive)
7,CC(=O)OCC(=O)[C@@]1(O)CC[C@H]2[C@@H]3CCC4=CC(=O)C=C[C@]4(C)[C@H]3[C@@H](O)C[C@@]21C,-0.235% (inactive)
8,O=C(CCBr)N1CCN(C(=O)CCBr)CC1,-1.39% (inactive)
9,CC(C)CC(=O)N[C@H](C(=O)N[C@H](C(=O)N[C@@H](CC(C)C)[C@@H](O)CC(=O)N[C@@H](C)C(=O)N[C@@H](CC(C)C)[C@@H](O)CC(=O)O)C(C)C)C(C)C (Isovaleryl-VV[Sta]A[Sta]-OH),18.5% (inactive)
10,CC(C)C(=O)Nc1cccc(C2CN3CCSC3=N2)c1 (stereo not given),2.29% (inactive)
11,CCOCCOCCOC(C)=O,21.7% [at 81.1 µM] (inactive)
12,CC(C)OCCO,8.16% (inactive)
13,CCCCNCC,-12.3% (inactive)
14,CCCC[O][Al]([O]CCCC)[O]CCCC,0.555% (inactive)
15,CCOC(=O)CC(C(C)=O)C(C)=O,-0.265% (inactive)
16,CCC(=O)OCCOc1ccccc1,-4.82% (inactive)
17,O=C(O)COc1ccc2ccccc2c1,-3.48% (inactive)
18,Cc1ccc(Br)cc1,-0.585% (inactive)
19,CCCCCC(CC)OC(=O)CCCOc1ccc(Cl)cc1Cl (stereo not given),0.557% (inactive)
20,CO/N=C(\C(=O)O)c1csc(NC(=O)CCl)n1,15% (inactive)
